Data: PMC11062922 (Nature Chemical Biology, 2023)
Where two headings read alike, the source gives them in different places.

Assays:
[1] = tested on: PRKAA2; conditions: read-out: apparent Kd, n = 1
[2] = tested on: PRKD2; conditions: read-out: apparent Kd, n = 1

Lestaurtinib
potency estimated from few doses ([1]; compound concentrations:100 nM and 1000 nM (sheet 'Lestaurtinib' of Supplementary Table 1),run:Lestaurtinib_02496_R2,Plate:MR013): 598 nM
potency estimated from few doses ([1]; compound concentrations:100 nM and 1000 nM (sheet 'Lestaurtinib' of Supplementary Table 1),run:Lestaurtinib_02496_R3,Plate:MR013): 785 nM
potency estimated from few doses ([1]; compound concentrations:100 nM and 1000 nM (sheet 'Lestaurtinib' of Supplementary Table 1),run:Lestaurtinib_02572_R1,Plate:MR015): 617 nM
potency estimated from few doses ([1]; compound concentrations:100 nM and 1000 nM (sheet 'Lestaurtinib' of Supplementary Table 1),run:Lestaurtinib_02572_R2,Plate:MR015): 1330 nM
potency estimated from few doses ([1]; compound concentrations:100 nM and 1000 nM (sheet 'Lestaurtinib' of Supplementary Table 1),run:Lestaurtinib_02572_R3,Plate:MR015): 1400 nM
potency estimated from few doses ([1]; compound concentrations:100 nM and 1000 nM (sheet 'Lestaurtinib' of Supplementary Table 1),run:Lestaurtinib_02577_R2,Plate:MR016): 1210 nM
potency estimated from few doses ([1]; compound concentrations:100 nM and 1000 nM (sheet 'Lestaurtinib' of Supplementary Table 1),run:Lestaurtinib_02577_R3,Plate:MR016): 924 nM
potency estimated from few doses ([1]; compound concentrations:100 nM and 1000 nM (sheet 'Lestaurtinib' of Supplementary Table 1),run:Lestaurtinib_02584_R1,Plate:MR017): 1410 nM
potency estimated from few doses ([1]; compound concentrations:100 nM and 1000 nM (sheet 'Lestaurtinib' of Supplementary Table 1),run:Lestaurtinib_02584_R3,Plate:MR017): 1530 nM
potency estimated from few doses ([1]; compound concentrations:100 nM and 1000 nM (sheet 'Lestaurtinib' of Supplementary Table 1),run:Lestaurtinib_02601_R1,Plate:MR018): 805 nM
potency estimated from few doses ([1]; compound concentrations:100 nM and 1000 nM (sheet 'Lestaurtinib' of Supplementary Table 1),run:Lestaurtinib_02601_R2,Plate:MR018): 710 nM
potency estimated from few doses ([1]; compound concentrations:100 nM and 1000 nM (sheet 'Lestaurtinib' of Supplementary Table 1),run:Lestaurtinib_02606_R2,Plate:MR019): 749 nM
potency estimated from few doses ([1]; compound concentrations:100 nM and 1000 nM (sheet 'Lestaurtinib' of Supplementary Table 1),run:Lestaurtinib_02606_R3,Plate:MR019): 736 nM
potency estimated from few doses ([1]; compound concentrations:100 nM and 1000 nM (sheet 'Lestaurtinib' of Supplementary Table 1),run:Lestaurtinib_02624_R1,Plate:MR020): 849 nM
potency estimated from few doses ([1]; compound concentrations:100 nM and 1000 nM (sheet 'Lestaurtinib' of Supplementary Table 1),run:Lestaurtinib_02624_R2,Plate:MR020): 711 nM
potency estimated from few doses ([1]; compound concentrations:100 nM and 1000 nM (sheet 'Lestaurtinib' of Supplementary Table 1),run:Lestaurtinib_02624_R3,Plate:MR020): 877 nM
potency estimated from few doses ([1]; compound concentrations:100 nM and 1000 nM (sheet 'Lestaurtinib' of Supplementary Table 1),run:Lestaurtinib_02724_R2,Plate:MR021): 803 nM
potency estimated from few doses ([1]; compound concentrations:100 nM and 1000 nM (sheet 'Lestaurtinib' of Supplementary Table 1),run:Lestaurtinib_02724_R3,Plate:MR021): 946 nM
potency estimated from few doses ([1]; compound concentrations:100 nM and 1000 nM (sheet 'Lestaurtinib' of Supplementary Table 1),run:Lestaurtinib_02748_R1,Plate:MR024): 752 nM
potency estimated from few doses ([1]; compound concentrations:100 nM and 1000 nM (sheet 'Lestaurtinib' of Supplementary Table 1),run:Lestaurtinib_02748_R3,Plate:MR024): 559 nM
potency estimated from few doses ([1]; compound concentrations:100 nM and 1000 nM (sheet 'Lestaurtinib' of Supplementary Table 1),run:Lestaurtinib_02752_R2,Plate:MR025): 851 nM
potency estimated from few doses ([1]; compound concentrations:100 nM and 1000 nM (sheet 'Lestaurtinib' of Supplementary Table 1),run:Lestaurtinib_02752_R3,Plate:MR025): 786 nM
potency estimated from few doses ([1]; compound concentrations:100 nM and 1000 nM (sheet 'Lestaurtinib' of Supplementary Table 1),run:Lestaurtinib_02765_R1,Plate:MR026): 911 nM
potency estimated from few doses ([1]; compound concentrations:100 nM and 1000 nM (sheet 'Lestaurtinib' of Supplementary Table 1),run:Lestaurtinib_02765_R2,Plate:MR026): 741 nM
potency estimated from few doses ([1]; compound concentrations:100 nM and 1000 nM (sheet 'Lestaurtinib' of Supplementary Table 1),run:Lestaurtinib_02766_R1,Plate:MR027): 782 nM
potency estimated from few doses ([1]; compound concentrations:100 nM and 1000 nM (sheet 'Lestaurtinib' of Supplementary Table 1),run:Lestaurtinib_02766_R2,Plate:MR027): 96.4 nM
potency estimated from few doses ([1]; compound concentrations:100 nM and 1000 nM (sheet 'Lestaurtinib' of Supplementary Table 1),run:Lestaurtinib_02766_R3,Plate:MR027): 669 nM
potency estimated from few doses ([1]; compound concentrations:100 nM and 1000 nM (sheet 'Lestaurtinib' of Supplementary Table 1),run:Lestaurtinib_02768_R3,Plate:MR028): 518 nM
potency estimated from few doses ([1]; compound concentrations:100 nM and 1000 nM (sheet 'Lestaurtinib' of Supplementary Table 1),run:Lestaurtinib_02795_R2,Plate:MR022): 783 nM
potency estimated from few doses ([1]; compound concentrations:100 nM and 1000 nM (sheet 'Lestaurtinib' of Supplementary Table 1),run:Lestaurtinib_02795_R3,Plate:MR022): 860 nM
potency estimated from few doses ([1]; compound concentrations:100 nM and 1000 nM (sheet 'Lestaurtinib' of Supplementary Table 1),run:Lestaurtinib_02802_R1,Plate:MR029): 713 nM
potency estimated from few doses ([1]; compound concentrations:100 nM and 1000 nM (sheet 'Lestaurtinib' of Supplementary Table 1),run:Lestaurtinib_02802_R2,Plate:MR029): 472 nM
potency estimated from few doses ([1]; compound concentrations:100 nM and 1000 nM (sheet 'Lestaurtinib' of Supplementary Table 1),run:Lestaurtinib_02802_R3,Plate:MR029): 74.9 nM
potency estimated from few doses ([1]; compound concentrations:100 nM and 1000 nM (sheet 'Lestaurtinib' of Supplementary Table 1),run:Lestaurtinib_02896_R2,Plate:MR030): 1800 nM
potency estimated from few doses ([1]; compound concentrations:100 nM and 1000 nM (sheet 'Lestaurtinib' of Supplementary Table 1),run:Lestaurtinib_02896_R3,Plate:MR030): 761 nM
potency estimated from few doses ([1]; compound concentrations:100 nM and 1000 nM (sheet 'Lestaurtinib' of Supplementary Table 1),run:Lestaurtinib_03172_R1,Plate:MR031): 796 nM
potency estimated from few doses ([1]; compound concentrations:100 nM and 1000 nM (sheet 'Lestaurtinib' of Supplementary Table 1),run:Lestaurtinib_03172_R2,Plate:MR031): 564 nM
potency estimated from few doses ([1]; compound concentrations:100 nM and 1000 nM (sheet 'Lestaurtinib' of Supplementary Table 1),run:Lestaurtinib_03172_R3,Plate:MR031): 696 nM
potency estimated from few doses ([1]; compound concentrations:100 nM and 1000 nM (sheet 'Lestaurtinib' of Supplementary Table 1),run:Lestaurtinib_03252_R1,Plate:MR032): 1210 nM
potency estimated from few doses ([1]; compound concentrations:100 nM and 1000 nM (sheet 'Lestaurtinib' of Supplementary Table 1),run:Lestaurtinib_03252_R2,Plate:MR032): 26.1 nM
potency estimated from few doses ([2]; compound concentrations:100 nM and 1000 nM (sheet 'Lestaurtinib' of Supplementary Table 1),run:Lestaurtinib_02339_R1,Plate:MR001): 41.6 nM
potency estimated from few doses ([2]; compound concentrations:100 nM and 1000 nM (sheet 'Lestaurtinib' of Supplementary Table 1),run:Lestaurtinib_02339_R3,Plate:MR001): 39.3 nM
